Laboratory results published in PubChem BioAssay AID1159580 (chemical genetic matrix, 2015).
In all, about 5,500 compounds went through this assay and about 2,000 (36%) were called active. Another 18% or so got no clear call; they are omitted. No stated cut-off is given here; in the data, active means normalized growth mostly below about 0.91 (no sharp cut-off); inconclusive means no clear call, values can overlap the other calls; inactive means mostly above about 0.92. This is one part of the list.

Assay: chemical genetic growth profiling, strain panel (AID 1159580);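 further: tested at 20 µM; growth read once vehicle control cultures reached saturation at 30 °C; 1 = growth at the plate median or of vehicle wells; lower values mean less growth of the strain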
Settings: S. cerevisiae deletion strains, growth OD

Measured: normalized growth

CCn1cc([N+](=O)[O-])nc1C
inactive: locus YAL013W, strain DEP1, active compounds read low 1 | locus YBR229C, strain ROT2, active compounds read low 1.02 | locus YDL101C, strain DUN1, active compounds read low 1.03 | locus YDR150W, strain NUM1, active compounds read low 1.03 | locus YEL061C, strain CIN8, active compounds read low 0.981 | locus YGR078C, strain PAC10, active compounds read low 1.02 | locus YHR030C, strain SLT2, active compounds read low 1.05 | locus YHR087W, strain rtc3, active compounds read low 0.975 | locus YJR043C, strain POL32, active compounds read low 1.06 | locus YJR075W, strain HOC1, active compounds read low 1 | locus YKL190W, strain CNB1, active compounds read low 1 | locus YLR039C, strain RIC1, active compounds read low 0.987 | locus YLR058C, strain SHM2 (second series), active compounds read low 0.998 | locus YLR085C, strain ARP6, active compounds read low 0.982 | locus YLR262C, strain YPT6, active compounds read low 0.979 | locus YML094W, strain GIM5, active compounds read low 0.968 | locus YMR219W, strain ESC1, active compounds read low 0.983 | locus YMR263W, strain SAP30, active compounds read low 1.01 | locus YNL128W, strain TEP1, active compounds read low 1.02 | locus YNL153C, strain GIM3, active compounds read low 1.02 | locus YNL298W, strain CLA4 (second series), active compounds read low 1 | locus YNL322C, strain KRE1, active compounds read low 0.997 | locus YNR030W, strain Alg12, active compounds read low 0.976 | locus YPL055C, strain LGE1, active compounds read low 1.01 | locus YPL241C, strain CIN2, active compounds read low 1.02 | locus YPR135W, strain CTF4, active compounds read low 1.05
